HCMV inh: inhibitors of human cytomegalovirus | HFF cells, HCMV-luciferase reporter, 72 h; active compounds read low | 410,000 tested, 4.5% active | activity change, negative = inhibition, % at 57.5 µM; in the data active = activity change below about -60%; inconclusive = no clear call, values can overlap the other calls; inactive = above about -39%; also: % is scaled to controls: 0 for no effect and ±100 for the full control effect
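Luciferase read-out from HCMV-luciferase-infected HFFs (MOI 1 PFU/cell) 72 h post infection at 37C; compounds added after 16 h cell attachment; activity normalized between buffer-only basal and Salinomycin (10uM) inhibitor controls.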
Shiga toxin inh: inhibitors of Shiga toxin in Vero cells; inhibition, % at 38.7 µM; 290,000 tested, 9.2% active; Vero cells, Shiga toxin protein synthesis inhibition reporter; AID 2315; in the data active = inhibition mostly above about 28%, no sharp cut-off; inactive = mostly below about 43%; also: 0% is about no effect
Pf growth 96h: P. falciparum growth inhibition at 96 hour, primary screen for plastid delayed-death inhibitors; P. falciparum luciferase reporter growth, 96 h; Potency, µM (series often up to 28.7 µM), for the others: at the top dose activity change, negative = inhibition, most hits filed as inhibitors; 320,000 tested, 6.9% active; also: potency is read from the fitted curve at half-maximal effect; % is scaled to controls: 0 for no effect and ±100 for the full control effect
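Infected RBCs, 2% Hct / 0.05% parasitemia final; luciferase-reporter P. falciparum; cpd 96 h, 37 C, 5% CO2; luciferase detection reagent; luminescence.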
CHX counter: affects cycloheximide protein synthesis inhibition readout, counter-screen. cell reporter, cycloheximide protein synthesis inhibition counterscreen. max response, %. 300,000 tested, 12% active. AID 2314; in the data active = max response mostly above about 13%, no sharp cut-off; inactive = mostly below about 14%; also: read at 38.3 µM for the half of the compounds with a filed dose; 0% is about no effect
Pf growth 48h: inhibits P. falciparum growth in the first generation, 48 h | 310,000 tested, 5.9% active | Potency, µM (series often up to 28.7 µM), for inactives: at the top dose activity change, negative = inhibition, usual class: inhibitors | AID 504832 | P. falciparum luciferase growth in erythrocytes, 48 h; also: potency is read from the fitted curve at half-maximal effect; % is scaled to controls: 0 for no effect and ±100 for the full control effect
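Luminescence readout; reporter = integrated firefly luciferase in P. falciparum. RBC culture at 2% hematocrit, 0.1% parasitemia final, 37 C/5% CO2; decreased signal taken as growth inhibition.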
Numbers without * were called inactive; ? = inconclusive; / = no result given. Only some compounds are listed: those with a hit (about 20% of all), similar ones and a draw of the others. Unless noted, calls follow the shape of the dose curve; as a rule, active = well fitted inhibition curve with a large enough effect; inconclusive = small, poorly fitted or top-dose-only effect, or another doubt; inactive = no such curve, though single readings can be large or run the other way.

SMILES	HCMV inh	Shiga toxin inh	Pf growth 96h	CHX counter	Pf growth 48h
COc1ccc(C(=O)OCc2c(F)cccc2Cl)cc1S(=O)(=O)N1CCOCC1	22.3	/	?	/	?
CC1(C)NC(=O)N(CNc2cc(Cl)ccc2Cl)C1=O	-11.4	-8.4	-6.0%	-3.4	18.6%
Cc1ccc(CNC(=O)C2CCC(CNS(=O)(=O)c3cccc4cccnc34)CC2)cc1 (centres undefined)	-5.9	-6.6	11.7µM*	4.2	?
CC(C)OC(=O)CSc1nc(N2CCOCC2)c2c(c1C#N)CC(C)(C)OC2	8.4	-4.6	?	-9.0	4.65µM*
Clc1ccc(CSc2nnc(Cn3cnc4ccccc43)o2)cc1	-81.2*	-4.2	?	-4.6	-13.6%
Cc1ccc(CSc2nc(-c3ccccc3C)nc3c2Cc2c(CO)cnc(C)c2O3)cc1	-29.8	/	/	/	/
O=C(COc1ccccc1Cl)Nc1ccccc1C(=O)N1CCCCC1	85.5	84.7*	2.5%	43.4*	44.4%
Cc1ccc(-c2nc3ncccc3o2)cc1NC(=O)c1cc2ccccc2o1	-6.2	-15.0	93.0%	-1.3	/
CN(C(=O)c1ccc(OC2CCN(CCc3ccccc3)CC2)cc1)C1CCOCC1	?	-2.9	9.28µM*	-2.0	-1.6%
CCOC(=O)c1cnc2ccc(C)cc2c1NCCO	31.4	-6.0	?	-0.8	13.1µM*
Cc1ccc(C(=O)N/C(=C\c2ccc(-c3ccccc3[N+](=O)[O-])o2)C(=O)NCCN(C)C)cc1	5.5	18.2	?	12.5*	1.47µM*
O=C(Nc1ccc(-c2nc3ccc(NC(=O)c4cccs4)cc3[nH]2)cc1)c1cccs1	-83.5*	-23.6	/	-1.7	2.62µM*
Cc1cccc2sc(NC(=O)CN(C)S(=O)(=O)c3cccs3)nc12	-21.3	45.2*	20.3%	14.7	20.4%
O=C(/C=C/c1ccco1)NC(=S)Nc1ccccc1N1CCCC1	8.4	14.1	43.1%	-1.9	2.62µM*
COc1ccc(NC(=O)c2oc3ccccc3c2NC(=O)c2cccc(F)c2)c(OC)c1	-4.5	/	/	/	/
Cc1ccc(NC(=O)Cn2cc(C(=O)c3ccco3)c3ccccc32)cc1C	-33.3	/	/	/	/
CC(c1ccccc1)n1c(-c2ccc(C(C)(C)C)cc2)n[nH]c1=S (centres undefined)	/	19.9	4.65µM*	2.1	20.3%
CCSc1nc2nc(C)cc(C)n2n1	3.5	7.8	11.7µM*	1.3	25.7%
COc1ccc(-c2cn(-c3ccc(Cl)cc3)c3[n+]2CCCCC3)cc1	-66.0*	13.1	?	-0.5	?
O=C(NCCc1nc2ccccc2[nH]1)c1ccc(F)cc1	?	1.1	/	10.5	11.1%
CCOC(=O)C1=CCN(S(=O)(=O)c2ccc(C)cc2)C1c1ccccc1F (centres undefined)	-33.5	/	/	/	/
Cc1ccc(NC(=O)C(=S)NCc2ccco2)cc1	21.5	38.2	91.6%	37.8*	75.5%
Cc1cccc(NC(=O)CC2CCC2)c1	11.0	12.3	/	20.0*	22.0%
CC(=O)c1cccc(NC(=O)CSc2ncc3c(n2)-c2cc(Cl)ccc2N(Cc2ccccc2)S3(=O)=O)c1	-32.2	/	/	/	/
COc1ccc(C2=NN(C(=O)c3ccccc3)C(c3ccc(OC)c(OC)c3)C2)cc1OC (centres undefined)	-24.4	-13.4	?	-2.3	?
SMILES	HCMV inh	Shiga toxin inh	Pf growth 96h	CHX counter	Pf growth 48h
COC(=O)CCc1c(C)c(C(=O)c2cc(OC)c(OC)c(OC)c2)c2ccccn12	38.6	-3.6	?	-3.1	10.4µM*
Cc1oc2c(c1C(=O)NCc1ccccc1)CCCC2	-28.7	-1.5	43.7%	7.5	-16.2%
O=C(NC1(C(=O)NC2CCCCC2)CCCCC1)c1ccc2c(c1)OCO2	-0.7	-1.9	28.7%	-1.3	-4.3%
CCOCCCN(C)C1CCN(C(=O)c2oc3ccccc3c2NC(=O)Cc2ccc(F)cc2)CC1	?	-3.1	36.5%	-4.5	?
O=C(/C=C/Nc1ccccc1)c1ccc(Oc2ncccn2)cc1	54.2	108.6*	262.8%	23.6*	220.3%
CSc1ccccc1C(=O)OCC(=O)NC1CCCCCCC1	-5.0	/	/	/	/
CCOC(=O)c1c(S(=O)(=O)N2CCCCC2C)c(C)n(C)c1C (centres undefined)	-39.0	-2.7	1.65µM*	0.0	13.0%
COc1ccc(/C(N)=N/OC(=O)CSc2ccc(C)cc2)cc1	22.7	-7.5	32.3%	-2.3	/
O=S(=O)(NCCc1ccccc1)c1ccc(F)cc1	-18.2	13.6	-6.6%	-2.3	19.1%
COc1ccc(N(CC(=O)NCCSc2ccccn2)S(=O)(=O)c2ccccc2)cc1Cl	-15.4	-38.5	38.2%	5.0	-37.9%
Cc1sc2nc(CSCC(=O)Nc3ccccc3C#N)[nH]c(=O)c2c1C	47.4	-6.7	5.22µM*	-1.2	-8.1%
O=[N+]([O-])c1cccc(-c2nnc(-c3ccccc3)o2)c1	206.9	67.5*	11.4%	45.4*	88.9%
CC(=O)c1ccc(NC(=O)COCc2cc(-c3ccc(F)cc3)on2)cc1	-11.4	/	/	/	/
O=C(NNc1cc(N2CCOCC2)nc(N2CCOCC2)n1)c1ccc(Cl)c(Cl)c1	62.7	-9.8	-14.8%	0.4	-3.7%
COc1ccc2ccccc2c1C(=O)/C=C\c1ccoc1	-17.0	-4.5	?	21.5	-9.9%
CC(OC(=O)Cc1c[nH]c2ccccc12)C(=O)Nc1ccccc1[N+](=O)[O-] (centres undefined)	25.9	/	11.9%	/	28.0%
COc1cc(OC)cc(C(=O)NNC(=O)CCNC(=O)c2ccc(Br)cc2)c1	-3.2	/	/	/	/
COc1ccc(/C=N/n2cnc3c([nH]c4ccc(F)cc43)c2=O)cc1CSc1ccccn1	?	6.3	24.6%	-1.4	-7.4%
C=CCn1c(O)c(N=Nc2ccccc2O)c2ccccc21	7.9	/	62.2%	/	9.28µM*
Cc1ccc2c(CN3C(=O)NC(C)(c4ccc5c(c4)OCO5)C3=O)cc(=O)oc2c1 (centres undefined)	-12.3	19.4	?	5.0	4.15µM*
Cc1cc(C)cc(C(=O)NC(CC(N)=O)c2ccc(N3CCCCCC3)c([N+](=O)[O-])c2)c1 (centres undefined)	0.5	-2.2	4.2%	-1.7	8.8%
COc1ccc(-c2cc(C(F)(F)F)nc(N3CCN(C)CC3)n2)cc1	-12.3	-21.2	35.6%	-3.6	13.1µM*
Cc1nc2ccc(NC(=O)N3CCCCC3)cc2nc1C	-5.0	18.9	-10.3%	11.6	-0.4%
Cn1ncnc2c(=O)n(C)c(=O)nc1-2	/	-11.6	0.7%	-10.8	0.928µM*
CCCC(=O)Nc1nc(C)c(-c2csc(Nc3ccccc3C)n2)s1	-14.0	-13.8	?	7.9	11.7µM*
SMILES	HCMV inh	Shiga toxin inh	Pf growth 96h	CHX counter	Pf growth 48h
O=C(CNC(=O)c1ccccc1F)OCc1nc2ccccc2s1	12.8	67.2*	46.4%	25.0	35.8%
CC(C)OC(=O)c1cccc(C(=O)Oc2ccccc2)n1	?	-17.9	-9.5%	-3.9	8.4%
COc1ccccc1C(O)(C(=O)N(NC(C)=O)c1ccccc1)c1ccccc1OC	-19.3	-5.1	22.1%	-3.3	-13.3%
C=C(C)CNC(=S)NNC(=O)CCn1c2cc(Cl)ccc2c2ccc(Cl)cc21	-24.2	-9.4	82.1%	-1.8	7.38µM*
Cc1ccc(NC(=O)C2CCCN(c3ncccn3)C2)cc1C (centres undefined)	41.7	99.2*	?	28.6*	34.7%
O=C(COC(=O)c1cc(S(=O)(=O)N2CCCCC2)ccc1N1CCOCC1)c1ccccc1	-18.6	/	?	/	8.28µM*

Screens (PubChem)
